Assay outcomes as filed in PubChem BioAssay.
Shown are actives, neighbours in structure and some others; about 3.3% of the full set was active somewhere.
esBAF inh – Bmi1 luciferase reporter increase in mESCs, primary screen, esBAF inhibitor project, mouse ES cells, Bmi1 luciferase knock-in, single point; 24 h; 100% = twice the neutral-well signal; reporter increase, % at 12.5 µM; 2% of 350,000 active; AID 602393, 2012; in the data active = activation above about 40%;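 note: a rise in the Bmi1 reporter signal indicates esBAF inhibition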
697 NFkB inh – inhibitors of PMA/ionomycin-induced NF-kB reporter, 697 cells, primary screen, B-cell NF-kB inhibitor project, cell-based, luminescence, uHTS; 697 B-cell NF-kB luciferase reporter, 16 h; inhibition, % at 4 µM; 0.33% of 330,000 active; AID 435022, 2010; in the data active = inhibition above about 35%
Gli-Sufu block – Gli-Sufu pathway antagonists, primary screen, luciferase luminescence, Sufu-KO-LIGHT cells, uHTS; Sufu-KO-LIGHT fibroblasts, Gli luciferase reporter luminescence; inhibition, % at 5 µM; 0.74% of 340,000 active;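 active = inhibition above about 55%, limit read from the data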
SMARCA2 activ – SMARCA2 (BRM) function activators, primary screen, cell-based, luminescence, high throughput; activation, % at 9.1 µM; 1% of 370,000 active; MG213 cells, MMTV-luciferase reporter, dexamethasone, overnight; AID 652017, 2013; in the data active = activation above about 7.8%
Jurkat NFkB inh – inhibitors of induced NF-kB luciferase reporter, primary screen, TCR NF-kB activation inhibitor project, cell-based, luminescence, uHTS; inhibition, % at 4 µM; AID 435003, 2010; Jurkat, PMA/ionomycin-induced NF-kB luciferase reporter; 0.53% of 330,000 active; in the data active = inhibition above about 50%
Gli-Sufu confirm – Gli-SUFU pathway antagonists, confirmation, single concentration, luciferase luminescence, Sufu-KO-LIGHT cells; Gli luciferase reporter; 40% of 2,500 active; AID 602428, 2012; shares compounds with Gli-Sufu block; inhibition, % at 5 µM;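 active = mean inhibition at 5 µM reaching about 45%, limit read from the data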
SufuKO cytotox – cytotoxicity in Sufu-KO-LIGHT cells, confirmation, cytotoxicity control for Gli-SUFU antagonist project, cell-based, ATP luminescence, single concentration | cytotoxicity, % at 5 µM | 32% of 2,500 active | AID 651994, 2013 | shares compounds with Gli-Sufu block;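 active = mean cytotoxicity at 5 µM above about 25%, limit read from the data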;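 note: cells exposed to compound overnight for roughly 16 to 18 hours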
Wnt3a counter – Wnt3a reporter signal inhibition, confirmation, counter-screen for Gli-SUFU antagonist project, Wnt-LIGHT cells, luminescence, single concentration; shares compounds with Gli-Sufu block; Wnt3a-driven luciferase reporter; inhibition, % at 6.25 µM; 20% of 2,500 active; AID 651995, 2013;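 active = mean inhibition above about 25%, limit read from the data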
Numbers stand for hits; i = inactive; ? = inconclusive; nt = not tested or not shown.

SMILES | esBAF inh | 697 NFkB inh | Gli-Sufu block | SMARCA2 activ | Jurkat NFkB inh | Gli-Sufu confirm | SufuKO cytotox | Wnt3a counter
CCOC(=O)c1ccc(NC(=O)c2ccc[n+]([O-])c2)cc1 | i | i | 57.8 | i | i | i | i | i
COCCOC(=O)c1[nH]c2c(c1C)C(=O)CC(c1cc(OC)ccc1OC)C2 (stereo not given) | i | i | i | i | i | nt | nt | nt
Cc1ccc2c(c1)CCCN2C(=O)CCc1nc2ccccc2c(=O)[nH]1 | i | i | 90 | i | i | i | 55 | i
CCN(CC)CCNC(=S)Nc1ccc2nc(N3CCN(C)CC3)cc(C)c2c1 | i | i | i | i | i | nt | nt | nt
O=c1cc(-c2ccccc2)nc2cc(-c3ccco3)[nH]n12 | i | i | i | i | i | nt | nt | nt
FC(F)(F)c1nc(N2CCCC2)ncc1-c1nnnn1-c1ccc(Cl)cc1 | i | i | i | i | i | 54 | 45 | i
CN(CCCS(=O)(=O)[O-])c1ccc(/C=C/c2ccc3ccccc3[n+]2C)cc1 | i | i | i | i | i | nt | nt | nt
O=C(c1ccc(Cl)cc1)c1ccc(OCC(=O)N2CCOCC2)cc1 | nt | i | 69 | i | i | i | i | i
Cc1[nH]c(C)c(S(=O)(=O)Nc2ccccc2Cl)c1C(=O)N1CCCC1 | i | i | 58 | i | i | i | i | i
CC(C)CCOC(=O)C[N+](C)(C)CCOC1CC2CCC1(C)C2(C)C (stereo not given) | nt | i | 77.3 | i | i | 72.7 | i | i
CCCN(CCC)CCCNC(=O)c1ccc2c(Cl)c3c(nc2c1)CCC3 | i | i | i | i | i | nt | nt | nt
O=C(Nc1cccnc1)c1ccc(COc2ccccc2Cl)o1 | i | i | i | i | i | nt | nt | nt
CC(=O)c1ccc(OCc2cc(C(=O)N(C)Cc3ncc(C)[nH]3)no2)cc1 | i | i | i | i | i | nt | nt | nt
Cc1cc(=O)oc2cc(NC(=O)c3cccc(S(C)(=O)=O)c3)ccc12 | ? | i | i | i | i | nt | nt | nt
C[C@H]1CN([C@@H](C)CO)C(=O)Cc2cc(NC(=O)Cn3cnnn3)ccc2O[C@H]1CN(C)C(=O)Nc1cccc2ccccc12 | i | nt | nt | nt | nt | nt | nt | nt
COc1cc2ncnc(NCCc3ccccc3)c2cc1OC | nt | i | 60 | i | i | i | i | i
Cc1[nH]c(=S)[nH]c(=O)c1Cc1c(O)ccc2ccccc12 | i | nt | i | i | nt | nt | nt | nt
c1ccc(-c2nnc(N3CCN(c4ccccn4)CC3)c3ccccc23)cc1 | nt | i | 61 | i | i | i | i | i
O=C(C[C@@H]1C[C@H]2c3cc(NC(=O)c4ccc5c(c4)OCO5)ccc3O[C@H]2[C@@H](CO)O1)NC1CCCCC1 | i | nt | nt | nt | nt | nt | nt | nt
CCCCOC(=O)C[N+](C)(C)CCOC1CC2CCC1(C)C2(C)C (stereo not given) | i | i | 69.0 | i | i | 71.9 | 37.4 | i
COc1ccc(NC(=O)c2noc3c2CCCCC3)cc1 | i | i | i | i | i | nt | nt | nt
CCOc1ccc2nc(N3CCCC(C(=O)NCCCN4CCCCC4)C3)sc2c1 (stereo not given) | i | i | 65.5 | i | i | i | i | i
CCc1nc2ccc(C(=O)NCCCN3CCN(c4ccccc4F)CC3)cc2nc1CC | i | i | i | i | i | i | 27 | i
C[n+]1c2n(c3ccccc31)N=C(c1ccc(-c3ccccc3)cc1)CS2 | nt | i | 87 | i | i | 89 | 32 | i
C[C@@H]1CCCCO[C@@H](CN(C)Cc2ccc3c(c2)OCO3)[C@@H](C)CN([C@@H](C)CO)C(=O)c2cc(NS(C)(=O)=O)ccc2O1 | i | nt | nt | nt | nt | nt | nt | nt
SMILES | esBAF inh | 697 NFkB inh | Gli-Sufu block | SMARCA2 activ | Jurkat NFkB inh | Gli-Sufu confirm | SufuKO cytotox | Wnt3a counter
Fc1ccc(-n2nnnc2-c2cnc(-c3cccs3)nc2C(F)(F)F)cc1 | nt | i | i | i | i | 56 | 31 | i
COc1cccc(CN(C)CC2CCCN(CCc3ccccc3C)C2)c1 (stereo not given) | i | i | 61 | i | i | i | i | i
O=C(OC(c1ccccc1)c1nccc2ccccc12)c1ccccc1 (stereo not given) | i | nt | 65 | i | nt | 79 | 28 | 92
O=C(NCc1ccc(F)cc1)C(=O)NCC1OCCCN1S(=O)(=O)c1cccs1 (stereo not given) | nt | i | 98.6 | i | i | i | i | i
Cc1nn(C)cc1CN1CCCC(C(=O)c2ccc(-c3ccccc3)cc2)C1 (stereo not given) | i | i | i | i | i | i | i | i
Cc1ccc(-c2cn(-c3ccc(SC(F)F)cc3)c3[n+]2CCC3)cc1 | nt | i | 76 | i | i | 80 | 39 | i
CN(C)S(=O)(=O)Oc1cccc(C(=O)Nc2ccc(Cl)cc2)c1 | i | i | i | i | i | nt | nt | nt
C[C@@H]1CN([C@H](C)CO)C(=O)c2cc(C#CC(C)(C)O)cnc2O[C@H]1CN(C)Cc1cccc(F)c1 | i | nt | nt | nt | nt | nt | nt | nt
CCNC(=O)NC(=O)C(C)Sc1nc2ccccc2c(=O)n1-c1cccnc1 (stereo not given) | i | i | i | i | i | nt | nt | nt
CC1/C(=C\c2ccc(Cl)cc2)C(=O)C2CC1C2(C)C (stereo not given) | i | i | i | i | i | nt | nt | nt
Cc1ccc(NC(=O)C2CCCN(c3nccc(C)n3)C2)c(C)c1 (stereo not given) | i | i | i | i | i | nt | nt | nt
COc1ccc(CCNC(=O)c2cc3c(=O)n4ccccc4nc3n(CCN3CCOCC3)c2=N)cc1 | i | i | 66 | i | i | i | i | i
N#CC1=C(N)N2C(=C(C#N)C1c1ccc(Br)cc1)Nc1ccccc12 (stereo not given) | nt | i | 58 | i | i | 83 | 37 | 67
CCOC(=O)c1ccc2c(c1)n(CC)c(/C=C/N(C)c1ccccc1)[n+]2CC | nt | i | 83 | i | i | 86 | 31 | 33
C[C@@H]1CN([C@H](C)CO)S(=O)(=O)c2ccc(C3=CCCCC3)cc2O[C@H]1CN(C)C(=O)C1CC1 | i | nt | nt | nt | nt | nt | nt | nt
O=C(C[C@H]1CC[C@H](NC(=O)Nc2cc(F)ccc2F)[C@@H](CO)O1)NCc1ccncn1 | i | nt | nt | nt | nt | nt | nt | nt
CNC[C@H]1Oc2ccc(NS(C)(=O)=O)cc2CC(=O)N([C@@H](C)CO)C[C@@H]1C | i | nt | nt | nt | nt | nt | nt | nt
CCOCCCNC(=O)c1cc2sc(Cl)cc2n1CC | i | i | 59 | i | i | i | i | i
